# Experimental data taken from PubChem BioAssay.
# Values joined by “and” are separate entries in the source; they are usually repeats but may differ in a detail not shown here. Identical values can stand only once.
# Tested on: wheat germ agglutinin (Triticum aestivum), Alexa647-labelled
# Test: wheat germ agglutinin binders on compound microarrays, profiling panel, artefact control for SMM control-protein annotation, biochemical, small-molecule microarray, 635/667 nm fluorescence (AID 1140);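 further: score merges 667 nm feature emission with signal to noise over triplicate slides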
# Conditions: WGA-A647 binding, 635 nm fluorescence, higher = more signal
row,SMILES,composite z-score
1,C=CCN(CCCC)C(=O)C(c1cccs1)N(CCOCCO)C(=O)/C=C\C(=O)O (stereo not given),-0.667 and -0.193
2,CC(C)[Si]1(C(C)C)OCc2cc(CCCc3cc4c(c(CCc5ccccc5)n3)[Si](C(C)C)(C(C)C)OC4)nc(CCc3ccccc3)c21,-1.24 and -0.214
3,O=C1[C@H]2[C@H]3[C@H](O)[C@H](O)CC(=NOCc4ccccc4)[C@H]3CC[C@H]2C(=O)N1Cc1ccccc1,0.0116
4,C=CCN(C(=O)C1N(CCOCCO)C(=O)C2C(C(=O)O)C3C=CC21O3)c1ccc(OC)cc1 (stereo not given),-0.937 and -1.41
5,C=CCN(CCCCC)C(=O)C(c1cccs1)N(C(=O)/C=C\C(=O)O)c1c(Cl)cccc1CO (stereo not given),-1.74 and -0.357
6,C=C[C@@H](OC)[C@H](O)c1ccc(OCCO)cc1,1.26 and -0.543
7,CC(=O)OC[C@H]1O[C@H](C#CC(C)(C)C)C=C[C@@H]1OC(C)=O,0.445
8,C[N+](C)(C)CCCCCCNC(=O)[C@H]1C[C@H]2C(=O)N[C@@H](CCCC[N+](C)(C)C)C(=O)N2[C@H]1c1ccc(O)cc1,0.618 and -0.277
9,COc1ccc(-c2ccc3c(n2)CCCN3CC(O)CN2CCCc3nc(-c4ccc(Br)cc4)ccc32)cc1 (stereo not given),0.557 and 0.333
10,CC(CO)N1C(=O)[C@@H]2C3C(=O)OCCC=C[C@H]3OC23C=CCN(Cn2nnc4ccccc42)C(=O)[C@@H]13 (stereo not given in full),-0.711 and -0.23
11,C[C@@]1([C@@H](NC(=O)Cc2ccccc2)c2ccc(-c3ccccc3)cc2)C[C@H]1C1CCCCC1,1.04 and 0.829 and 1.15
12,C=CCN(CCCC)C(=O)C(c1cccs1)N(C(=O)/C=C\C(=O)O)c1c(Cl)cccc1CO (stereo not given),-0.178 and -0.7
13,C=C[C@@H](C)[C@@H](O)c1ccc(OCCO)cc1,-0.616 and -0.2
14,C=CCN(CCCCC)C(=O)C(c1cccs1)N(CCOCCO)C(=O)/C=C\C(=O)O (stereo not given),-0.539 and 0.579
15,CC(C)CCN1CCc2nc(-c3ccccc3)c3c(c2C1)CO[C@@H](C)C3,0.931
16,C=CCN(CCCC)C(=O)C1N(c2ccc(CCO)cc2)C(=O)C2C(C(=O)O)C3C=CC21O3 (stereo not given),0.0666 and -1.56
17,C=C[C@H](OC)[C@@H](O)c1ccc(OCCO)cc1,-2.15 and -0.827
18,C=C[C@H](C)[C@H](O)c1ccc(O)c2ccccc12,-0.0985 and -0.45

row,SMILES,composite z-score
1,COC(=O)C1=C(C)N(Cc2ccccc2)[C@]23O[C@](C(=O)OC)(C(=O)N2[C@@H]1c1ccccc1)[C@H]1C(=O)N(c2ccccc2)C(=O)[C@H]13,1.07 and 0.541
2,CN1C(=O)C2CC=C([C@H]3Oc4ccccc4S(=O)(=O)N4CCC[C@@H]34)CC2C1=O (stereo not given in full),-0.213 and -1.39
3,CC(C)=NOC[C@@H](O)COCc1ccco1,-0.988
4,CCOC(=O)NN=C1C[C@@H](O)[C@@H](O)[C@@H]2[C@@H]3C(=O)N(Cc4ccccc4)C(=O)[C@@H]3CC[C@@H]12,0.0775
5,COC(=O)C1=C(C)N(Cc2ccccc2)[C@]23O[C@](C(=O)OC)(C(=O)N2[C@@H]1c1ccccc1)[C@H]1CCCC(=O)[C@H]13,0.528 and -0.124
6,C#CCCCON=C1C[C@@H](O)[C@@H](O)[C@@H]2[C@@H]3C(=O)N(C4CCCCC4)C(=O)[C@@H]3CC[C@H]12,0.698
7,C=C[C@@H](OC)[C@H](O)c1ccc(OC)c(O)c1,-0.368 and 0.0786
8,CC(C)=NOCc1ccc(-c2cn([C@@H]3COC[C@H]3O)nn2)cc1,-0.132
9,CO[C@@H]1C=CCC(=O)N2CCC[C@H]2C(=O)OC[C@H](C)C(=O)OC[C@H]1C,0.508
10,CCCCCN1CC=CC23O[C@@H]4C=CCCOC(=O)C4[C@H]2C(=O)N(C(C)CO)[C@@H]3C1=O (stereo not given in full),0.138 and -0.194
11,COC(=O)[C@@]1(Cc2ccc(OC)cc2)[C@H]2c3cc(C(=O)N(C)C)n(Cc4ccc(O)c(OC)c4)c3C[C@H]2CN1C(=O)c1ccccc1,1.39 and 0.989
12,C=CCN(Cc1ccccc1)C(=O)C(c1cccs1)N(C(=O)/C=C\C(=O)O)c1ccc(CCO)cc1 (stereo not given),-0.99 and -0.888
13,CCN1C(=O)[C@H]2[C@H]3[C@H](O)[C@H](O)CC(=NOC)[C@@H]3CC[C@H]2C1=O,0.299
14,C[N+](C)(C)CCCCNC(=O)[C@@H]1C[C@@H]2C(=O)N[C@@H](CCCC[N+](C)(C)C)C(=O)N2[C@@H]1c1cccc(OCCO)c1,0.284 and 0.68
15,CO[C@H]1COC(=O)CC=C[C@H](C)[C@H](OC)COC(=O)[C@@H](C)COC(=O)CC=C[C@@H]1C,-0.464 and -0.424
16,Cc1cc2c(nc1C)CCCN2CC(O)CN1CCCc2nc(-c3ccc(Br)cc3)ccc21 (stereo not given),1.15 and 1.36
17,COC(=O)C1=C(C)N(Cc2ccccc2)C2=C(C(=O)c3ccccc3)[C@H](c3ccccc3)[C@@](O)(C(=O)OC)C(=O)N2[C@@H]1c1ccccc1,0.419 and -0.0152
